Measurements published in PubChem BioAssay (NCI).
About 79,000 compounds went through this panel and 15% of them were active in at least one assay; those are over-represented in the sample as a whole. No stated cut-off is given here; in the data, active means growth inhibition above about 70%; inactive means the rest. Where a SMILES comes first, the peptide text is derived from it. [ ]: non-standard residue; d: D form. The star is where a group is joined. Cbz = O=C(OCc1ccccc1)*; Nva = CCC[CH](N)C(=O)O

Columns and labels:
[1] = NCI Yeast Anticancer Drug Screen. Data for the rad50 strain (AID 155);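 further: 0% = growth of vehicle-only cultures of the same strain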; settings: S. cerevisiae rad50 strain growth inhibition; at 50.0 µM; hits give high values
Summary of the method: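 Compounds were tested on a yeast strain with an engineered DNA damage repair alteration; the reported value is growth inhibition normalised to vehicle treatment.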

[2] = NCI Yeast Anticancer Drug Screen. Data for the mec2-1 strain (AID 157); settings: S. cerevisiae mec2-1 strain, at 50.0 µM, hits give high values
Summary of the method: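 Using mec2-1 yeast: add compound, measure growth, express inhibition versus vehicle-treated cultures.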

[3] = NCI Yeast Anticancer Drug Screen. Data for the sgs1 mgt1 strain (AID 161);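 further: 0% = growth of cultures given vehicle only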; settings: S. cerevisiae sgs1 mgt1 strain, at 50.0 µM, hits give high values
Summary of the method: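 Compounds are added to genetically altered yeast, and growth is compared with cultures given vehicle alone to give percent inhibition.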

[4] = NCI Yeast Anticancer Drug Screen. Data for the cln2 rad14 strain (AID 165);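 further: 0% = growth equal to vehicle treated cultures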; settings: S. cerevisiae cln2 rad14 strain, at 50.0 µM, hits give high values
Summary of the method: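 Yeast strain cln2 rad14, bearing defects in cell cycle control and DNA repair, serves as the test system; values reflect growth inhibition compared with vehicle.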

[5] = NCI Yeast Anticancer Drug Screen. Data for the bub3 strain (AID 167); settings: S. cerevisiae bub3 mutant strain, at 50.0 µM, hits give high values
Summary of the method: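 Growth of a checkpoint-deficient yeast mutant is measured after compound exposure. Values represent inhibition relative to vehicle.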

[6] = NCI Yeast Anticancer Drug Screen. Data for the mlh1 rad18 strain (AID 175); settings: S. cerevisiae mlh1 rad18 strain growth inhibition; at 50.0 µM; hits give high values
Summary of the method: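 Steps: expose repair-defective yeast to compound; measure growth; express inhibition against vehicle-treated controls.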

Measured: growth inhibition

Cc1ccsc1/C=N/Nc1cnccn1
inactive: [1] 11.1% | [2] 2.6% | [3] 17.3% | [4] 6.15% | [5] 0.4% | [6] 19.9%

CN(C)c1nc(OC2C(C(O)CO)OC3OC(C)(C)OC32)nc(N(C)C)n1 (centres undefined)
inactive: [1] 31.1% | [2] -11.7% | [3] 6.15% | [4] 18% | [5] -1.05% | [6] -0.65%

CSc1n[nH]c(=O)c2nc[nH]c12
inactive: [1] -9.3% | [2] -9.2% | [3] 0.55% | [4] -34.5% | [5] 7.75% | [6] -5.2%

CCCC(NC(=O)OCc1ccccc1)C(=O)NC(C(=O)O)C(C)CC (centres undefined) (Cbz-[Nva]-Ile-OH; configuration not given here)
inactive: [1] 26.3% | [2] 12.4% | [3] 2.75% | [4] 29.1% | [5] 4.55% | [6] 9.6%

O=C(Nc1cccc2c1C(=O)c1cc(Cl)ccc1C2=O)c1ccccc1
inactive: [1] -2.7% | [2] 0.1% | [3] 4% | [4] -38.9% | [5] 5% | [6] -2.3%

CN[C@H]1CC[C@]23C[C@]24CC[C@]2(C)[C@@H]([C@H](C)N(C)C)CC[C@@]2(C)[C@@H]4CC[C@H]3C1(C)C
inactive: [1] 1.3% | [2] -4.65% | [3] 9.2% | [4] 6.35% | [5] 8.25% | [6] -63.8%

Cc1ccc2c(c1)[nH]c(=S)n2C=C(C#N)C#N
inactive: [1] -23.6% | [2] -42.4% | [3] -1.1% | [4] 0.75% | [5] -0.55% | [6] -5.15%

CCCc1cc(=O)oc2c3c(c4c(c12)OC(C)(C)C=C4)OC(C)[C@H](C)[C@@H]3O (some centres undefined)
inactive: [1] 14.4% | [2] 11.4% | [3] 32% | [4] 8.85% | [5] 19.8% | [6] 26.1%

N#CCCN(CCC#N)c1ccc(/C=C2\N=C(c3cc([N+](=O)[O-])ccc3Cl)N(NC(=O)CC(=O)Nc3ccccc3Cl)C2=O)cc1
inactive: [1] -31% | [2] -28.1% | [3] -13.8% | [4] 2.5% | [5] 1.65% | [6] -18.3%

O=C(CN=C(CN(c1ccccc1)c1ccccc1)Oc1c(Cl)cc(Cl)cc1Cl)n1cnc2ccccc21
inactive: [1] 0.9% | [2] -9% | [3] 35.3% | [4] -63.4% | [5] -46.4% | [6] 10.4%

C[C@@]1(NC(=O)Cc2ccccc2)C(=O)N2CCS[C@@]21c1ccccc1
inactive: [1] 0.4% | [2] 0.8% | [3] -20.6% | [4] -3.2% | [5] 12.8% | [6] 1.95%

Nc1nc2cc(Cl)c(O)cc2o1
inactive: [1] -3.25% | [2] -11.6% | [3] -3.5% | [4] -6.7% | [5] -3.55% | [6] -7.9%

CC(C)CCCC(C)C1CCC2C3CC=C4CC(O[N+](=O)[O-])CCC4(C)C3CCC12C (centres undefined)
inactive: [1] -24.8% | [2] -6% | [3] -17.1% | [4] -13.8% | [5] -5.15% | [6] 17.9%

Cc1cccc(C)c1NC(=S)NC(=O)c1cccc(Cl)c1
inactive: [1] -13.6% | [2] -23% | [3] -2.9% | [4] -10.5% | [5] -20.4% | [6] -16.6%

Nc1nc(SCC(=O)O)nc(N)c1N=Nc1ccc(S(=O)(=O)NC(=O)c2ccccc2)cc1
inactive: [1] 7.3% | [2] 5.75% | [3] -7.4% | [4] -0.3% | [5] 0.1% | [6] 15.6%

CCN(CC)C(=O)C1CCN(Cc2c[nH]c3ccccc23)CC1
inactive: [1] -3.05% | [2] -6.85% | [3] -10.2% | [4] -53% | [5] 2.75% | [6] -0.2%

O=C(Nc1ccc(Cl)cc1)OCC#CCOC(=O)Nc1ccc(Cl)cc1
inactive: [1] 5.8% | [2] -2.75% | [3] -6.3% | [4] -2.05% | [5] -0.35% | [6] 2.1%

Cc1cc(OC(=O)c2ccccc2)cc(C)c1OC(=O)c1ccccc1
inactive: [1] 10% | [2] 2.9% | [3] 0.1% | [4] -6.15% | [5] 7.15% | [6] -6.7%

COc1cc(C(C)O)c[n+](Cc2ccccc2)c1 (centres undefined)
inactive: [1] -31.6% | [2] -7.3% | [3] -16.1% | [4] 3.6% | [5] -18.9% | [6] -18.9%
